Inconclusive results are not listed. Values without a mark were called inactive. The source made the active and inactive calls. Calls follow the shape of the dose curve; as a rule, active = well fitted inhibition curve with a large enough effect; inconclusive = small, poorly fitted or top-dose-only effect; inactive = flat fitted curve, though single readings scatter. Where a SMILES comes first, the peptide text is derived from it. [ ]: non-standard residue; d: D form. The star is where a group is joined. Benzoyl(4-tBu) = CC(C)(C)c1ccc(C(=O)*)cc1; Lys(Et2) = CCN(CC)CCCC[C@H](N)C(=O)O
Biological target: Glutathione peroxidase 1 (Homo sapiens) (UniProt P07203)
Sequence (P07203 whole entry, looked up): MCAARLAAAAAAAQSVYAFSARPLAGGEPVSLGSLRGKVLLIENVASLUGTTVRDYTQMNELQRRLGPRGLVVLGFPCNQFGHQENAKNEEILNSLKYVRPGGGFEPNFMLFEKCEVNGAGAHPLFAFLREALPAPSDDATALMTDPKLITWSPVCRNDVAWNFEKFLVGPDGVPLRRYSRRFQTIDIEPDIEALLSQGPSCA
Assay: Primary qHTS Assay for Inhibitors of Recombinant Selenoprotein Glutathione Peroxidase 1 (GPX1) (AID 1845191)
Conditions: recombinant GPX1, GR-coupled NADPH fluorescence, 15 min; series mostly up to 48.8 µM; activity, negative = inhibition: at the top concentration
How it was run: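 GR-coupled readout: NADPH consumption tracked by fluorescence, ex 340/em 450 nm, at t=0 and after 15 min at RT. Final mix 10 nM GPX1, 1 mM GSH, 0.5 mM CHP, 0.5 mM NADPH, 100 nM GR, 0.01% BSA, following 30 min enzyme–compound preincubation.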
% is scaled to controls: 0 for no effect and ±100 for the full control effect.
Also: nearly all actives have a fitted effect of over 65% in size.

**Q.** CC[C@@]1(O)C(=O)OCc2c1cc1n(c2=O)Cc2c-1nc1ccccc1c2CCNC(C)C was tested. Which activity, negative = inhibition did it give?
**A.** The activity, negative = inhibition was -16.5% [at 4.49 µM].

**Q.** For O=C(O)c1ccccc1-c1ccc(/C=c2\sc3nc4cc(Br)cnc4n3c2=O)o1, which “activity, negative = inhibition” value is on record?
**A.** Its value is -21.1% [at 27.7 µM].

**Q.** For Cc1cc(O)cc2c1[C@]1(C)CC[C@H]3C(C)(C)CCC[C@]3(C)[C@H]1C2, which activity, negative = inhibition is on record?
**A.** Its activity, negative = inhibition is -4.81% [at 4.49 µM].

**Q.** How did the “activity, negative = inhibition” value turn out when COc1ccc2c(c1)C(c1ccc(F)cc1)=C(CN1CCCC1)CO2 was run?
**A.** Its value is -6.28%.

**Q.** With N=C1S/C(=C\c2ccc(-c3ccc4c(c3)C(=O)NC4=O)o2)C(=O)N1c1ccc(Br)cc1 as the compound, how does the “outcome” value read?
**A.** The value was “inactive [at 27.7 µM]”.

**Q.** CO[C@H]1/C=C/O[C@@]2(C)Oc3c(C)c(O)c4c(O)c(c5c(nc6cc(C)ccn65)c4c3C2=O)NC(=O)/C(C)=C\C=C\[C@H](C)[C@H](O)[C@@H](C)[C@@H](O)[C@@H](C)[C@H](OC(C)=O)[C@@H]1C was tested. Which “outcome” value did it give?
**A.** Its value is “inactive”.

**Q.** For O=C(O)CCNc1cc(N2CCc3ccccc3CC2)nc(-c2cccnc2)n1, which “outcome” value is on record?
**A.** Its value is “inactive”.

**Q.** For O=C(O)C[C@H]1CCc2c1[nH]c1ccc(OCc3ccc(C4CCCC4)c(C(F)(F)F)c3)cc21, which “outcome” value is on record?
**A.** Its value is “inactive”.

**Q.** How did the “outcome” value turn out when Cn1cc(/C=C/C(=O)c2cccc(F)c2)cc1/C=C/C(=O)NO was run?
**A.** The value was “inactive”.

**Q.** How did the “outcome” value turn out when CCS(=O)(=O)N1CCC(C(C)n2c(C)c(C(=O)NCc3c(OC)cc(C)[nH]c3=O)c3ccccc32)CC1 (centres undefined) was run?
**A.** The value was “inactive”.

**Q.** For O=C(O)CCCCN(CCc1ccccc1OCc1ccc(CCc2ccccc2)cc1)Cc1ccc(C(=O)O)cc1, which “outcome” value is on record?
**A.** Its value is “inactive”.

**Q.** C[C@@H]1CC(=O)Nc2cccc(-c3ccc4c(c3)c(-c3cnn(C)c3)nn4C)c2N1 was tested. Which “activity, negative = inhibition” value did it give?
**A.** The value was -2.66%.

**Q.** With C=C1C[C@H]2C=Nc3cc(OCCCOc4cc5c(cc4OC)C(=O)N4CC(=C)C[C@H]4C=N5)c(OC)cc3C(=O)N2C1 as the compound, how does the “outcome” value read?
**A.** The value was “inactive”.

**Q.** How did the “outcome” value turn out when O=c1ncccn1[C@@H]1O[C@H](CO)[C@@H](O)[C@H]1O was run?
**A.** The value was “inactive”.

**Q.** CONC(=O)Nc1ccc(-c2sc3c(c2CN(C)C)c(=O)n(-c2ccc(OC)nn2)c(=O)n3Cc2c(F)cccc2F)cc1 was tested. Which “outcome” value did it give?
**A.** Its value is “inactive”.

**Q.** For Cc1c(-c2c(-c3ccc(F)o3)sc3ncnc(O[C@@H](Cc4ccccc4OCc4ccnn4CC(F)(F)F)C(=O)O)c23)ccc(OCCN2CCN(C)CC2)c1Cl, which “outcome” value is on record?
**A.** The value was “inactive”.

Biological target: Phospholipid hydroperoxide glutathione peroxidase GPX4 (Homo sapiens) (UniProt P36969)
Sequence (P36969 whole entry, looked up): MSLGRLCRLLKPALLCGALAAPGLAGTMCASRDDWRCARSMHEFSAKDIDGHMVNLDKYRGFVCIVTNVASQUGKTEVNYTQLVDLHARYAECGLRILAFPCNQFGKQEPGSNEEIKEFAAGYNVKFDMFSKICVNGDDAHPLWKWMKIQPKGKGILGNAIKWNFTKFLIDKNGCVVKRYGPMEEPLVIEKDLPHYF
Assay: Primary qHTS Assay for Inhibitors of Recombinant Selenoprotein Glutathione Peroxidase 4 (GPX4) (AID 1845192)
Conditions: recombinant GPX4, GR-coupled NADPH fluorescence, 15 min; series mostly up to 50 µM; activity change, negative = inhibition: at the top concentration
How it was run: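 Steps: GPX4 plus compound, 30 min RT; add GR/GSH/NADPH master mix; start with cumene hydroperoxide; read 340/450 nm fluorescence at 0 and 15 min. Finals were 200 nM GPX4, 1 mM GSH, 0.5 mM CHP, 0.5 mM NADPH, 100 nM GR.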

**Q.** For COc1ccc2[nH]c3c(c2c1)CCN[C@]31CS[C@@H]2c3c(OC(C)=O)c(C)c4c(c3[C@H](COC1=O)N1[C@@H]2[C@H]2c3c(cc(C)c(OC)c3O)C[C@@H]([C@@H]1O)N2C)OCO4, which activity change, negative = inhibition is on record?
**A.** Its activity change, negative = inhibition is -15.3% [at 9.73 µM].

**Q.** With CCC(C)CNCC(=O)N1CCc2sccc2C1c1cccc(C)n1 (centres undefined) as the compound, how does the “activity change, negative = inhibition” value read?
**A.** The value was -4.91%.

**Q.** CCC(=O)O[C@]1(C(=O)CO)CC[C@H]2[C@@H]3CCC4=CC(=O)CC[C@]4(C)[C@H]3CC[C@@]21C was tested. Which “activity change, negative = inhibition” value did it give?
**A.** The value was -8.95%.

**Q.** For O=S(=O)(Nc1ccc(-c2cccnc2)c2cccnc12)c1cccc(C(F)(F)F)c1, which “activity change, negative = inhibition” value is on record?
**A.** The value was -8.88%.

**Q.** Which “activity change, negative = inhibition” value does the source give for O=c1[nH]nc2c3c(cccc13)NC(CN1Cc3ccccc3C1)=N2 here?
**A.** The value was -16.5%.

**Q.** O=C([O-])C[O-].[Pt+2] was tested. Which Potency did it give?
**A.** Its Potency is “inactive”.

**Q.** For Cc1cc(O)cc2c1[C@]1(C)CC[C@H]3C(C)(C)CCC[C@]3(C)[C@H]1C2, which outcome is on record?
**A.** The outcome was “inactive [at 4.52 µM]”.

**Q.** With CCN(CC)CCCC[C@H](NC(=O)[C@H](CC(C)C)NC(=O)[C@H](C)NC(=O)[C@H](Cc1ccccc1)NC(=O)c1ccc(C(C)(C)C)cc1)C(=O)N[C@@H](CO)C(=O)OC ({Benzoyl(4-tBu)}-FAL[Lys(Et2)]S-OMe) as the compound, how does the “activity change, negative = inhibition” value read?
**A.** The value was -26.4%.

**Q.** For COC(=O)[C@H]1[C@@H](O)[C@@]2(O)c3c(OC)cc(O[C@@H]4O[C@@H]([C@@H](O)CO)CO[C@H]4OC)cc3O[C@@]2(c2ccc(OC)cc2)[C@@H]1c1ccccc1, which “activity change, negative = inhibition” value is on record?
**A.** The value was -4.74%.

**Q.** With COc1nc(N)nc2c1ncn2C1OC(CO)C(O)C1O (centres undefined) as the compound, how does the “activity change, negative = inhibition” value read?
**A.** Its value is -3.52%.

**Q.** With Cc1cc(-c2cnn3c(NCC4CC(C)(O)C4)cc(Oc4cccnc4)nc23)ccc1C(=O)NC1CC1 (centres undefined) as the compound, how does the activity change, negative = inhibition read?
**A.** The activity change, negative = inhibition was -10.8% [at 4.52 µM].

**Q.** Which “outcome” value does the source give for CC(C)n1c(=O)cc(N[C@@H](C)c2ccccc2)[nH]c1=O here?
**A.** The value was “inactive”.

**Q.** Nc1nccc(-c2c(-c3ccc(F)cc3)ncn2C2CCN(Cc3ccon3)CC2)n1 was tested. Which “outcome” value did it give?
**A.** Its value is “inactive”.

**Q.** How did the Potency turn out when CC1(C)S[C@H]2[C@H](NC(=O)[C@@H](N)c3ccc(O)cc3)C(=O)N2[C@H]1C(=O)O was run?
**A.** Its Potency is “inactive”.

**Q.** How did the “activity change, negative = inhibition” value turn out when CCS(=O)(=O)N1CCC(C(C)n2c(C)c(C(=O)NCc3c(OC)cc(C)[nH]c3=O)c3ccccc32)CC1 (centres undefined) was run?
**A.** Its value is -18.5%.

**Q.** CN1CCN(C(=O)[C@H]2[C@@H](C(=O)O)[C@H]3CC[C@@H]2O3)CC1 was tested. Which activity change, negative = inhibition did it give?
**A.** The activity change, negative = inhibition was 3.36% [at 9.73 µM].

**Q.** How did the “activity change, negative = inhibition” value turn out when CC(=O)N1CCN(c2ccc(NC(=O)Cc3cnc(-c4ccnc(F)c4)c(C)c3)nc2)CC1 was run?
**A.** Its value is -7.47%.

**Q.** How did the “outcome” value turn out when CC(=O)N[C@H]1[C@H](O[C@@H]2c3ccc(c(Cl)c3)Oc3cc4cc(c3O[C@@H]3O[C@H](CO)[C@@H](O)[C@H](O)[C@H]3NC(=O)CCCCCCCC(C)C)Oc3ccc(cc3Cl)C[C@H]3NC(=O)[C@H](N)c5ccc(O)c(c5)Oc5cc(O)cc(c5)[C@H](NC3=O)C(=O)N[C@H]4C(=O)N[C@H]3C(=O)N[C@@H]2C(=O)N[C@@H](C(=O)O)c2cc(O)cc(O[C@H]4O[C@H](CO)[C@@H](O)[C@H](O)[C@@H]4O)c2-c2cc3ccc2O)O[C@H](CO)[C@@H](O)[C@@H]1O was run?
**A.** The value was “inactive”.

**Q.** For O=C(Nc1cccc(C(F)(F)F)c1)c1cccc2cc(Oc3cc(CO)ncn3)ccc12, which “outcome” value is on record?
**A.** The value was “inactive”.

**Q.** With NC1=N[C@@]2(c3cc(NC(=O)c4ccc(F)cn4)ccc3F)COC[C@H]2CS1 as the compound, how does the “outcome” value read?
**A.** The value was “inactive”.

**Q.** O=c1ncccn1[C@@H]1O[C@H](CO)[C@@H](O)[C@H]1O was tested. Which “outcome” value did it give?
**A.** Its value is “inactive”.

**Q.** CONC(=O)Nc1ccc(-c2sc3c(c2CN(C)C)c(=O)n(-c2ccc(OC)nn2)c(=O)n3Cc2c(F)cccc2F)cc1 was tested. Which “activity change, negative = inhibition” value did it give?
**A.** The value was -18.9%.

**Q.** With CC(C)(O)CC[C@@H](O)[C@](C)(O)[C@H]1CC[C@@]2(O)C3=CC(=O)[C@@H]4C[C@@H](O)[C@@H](O)C[C@]4(C)[C@H]3CC[C@]12C as the compound, how does the “activity change, negative = inhibition” value read?
**A.** Its value is -26.6%.
